Screening data: PubChem, National Center for Advancing Translational Sciences (NCATS)
In the library only some 6.9% were active in any assay of this set; here they are far more common.
HP1b binding inh = HTS for Inhibitors of HP1-beta Chromodomain Interactions with Methylated Histone Tails; Chromobox protein homolog 1 (Homo sapiens), P83916; AlphaScreen HP1-beta / biotin-H3K9me3 peptide binding; Potency, µM (titrated, usually from 114 µM), for the others: at the highest dose activity change, negative = inhibition, hits mostly inhibitors; 390,000 tested, 0.56% active; AID 540317, 2011; note: nearly all actives have a fitted effect of over 70% in size
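Compound inhibition of the preformed complex between 50 nM HP1-beta and 50 nM biotinylated H3K9me3 peptide was read by AlphaScreen. Buffer was PBS pH 7.4 with 0.01% Tween-20. Incubations ran 30 min at room temperature, with 10 ug/mL donor/acceptor beads.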
JMJD2A Tudor inh = qHTS Assay for Inhibitors of JMJD2A-Tudor Domain; AID 504339, 2011; AlphaScreen JMJD2A-Tudor / H3K4me3 peptide binding; 390,000 tested, 4.4% active; Potency, µM (series often up to 114 µM), for the others: at the top dose activity change, negative = inhibition, actives largely listed as inhibitors; note: % is set by controls: 0 for no effect and ±100 for the full control effect; nearly all actives have a fitted effect of over 50% in size
PLK1 PBD inh = qHTS for Inhibitors of PLK1-PDB (polo-like kinase 1 - polo-box domain): Primary Screen. 360,000 tested, 2.8% active. Potency, µM, without a hit: max response, negative = inhibition, actives largely listed as inhibitors. AID 720504, 2013. Plk1 PBD binding of FITC phosphopeptide, fluorescence polarization; note: series mostly up to about 57 µM; % is set by controls: 0 for no effect and ±100 for the full control effect; nearly all actives have a fitted effect of over 65% in size
Target sequence (P53350 whole entry, looked up, the tested form may be a part): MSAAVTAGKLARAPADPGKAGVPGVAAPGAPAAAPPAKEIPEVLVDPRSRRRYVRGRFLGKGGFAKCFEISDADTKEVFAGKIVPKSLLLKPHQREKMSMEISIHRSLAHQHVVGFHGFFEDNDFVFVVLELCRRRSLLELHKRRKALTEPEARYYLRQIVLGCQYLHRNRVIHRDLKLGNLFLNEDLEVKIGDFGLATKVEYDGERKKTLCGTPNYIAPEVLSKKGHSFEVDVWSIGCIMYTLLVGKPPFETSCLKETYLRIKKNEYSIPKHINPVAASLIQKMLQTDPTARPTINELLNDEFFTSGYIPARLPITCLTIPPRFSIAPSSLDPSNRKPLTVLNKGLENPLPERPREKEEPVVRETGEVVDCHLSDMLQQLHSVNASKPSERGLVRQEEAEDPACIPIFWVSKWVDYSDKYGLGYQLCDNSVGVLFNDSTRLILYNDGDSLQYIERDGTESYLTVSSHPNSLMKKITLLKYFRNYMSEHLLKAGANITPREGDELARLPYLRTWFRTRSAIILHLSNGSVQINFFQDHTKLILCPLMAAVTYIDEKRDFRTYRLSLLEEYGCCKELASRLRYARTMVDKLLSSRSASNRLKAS
BAZ2B block = qHTS Assay for Inhibitors of BAZ2B; AlphaScreen BAZ2B-H3K14Ac peptide displacement; 360,000 tested, 4.4% active; Potency, µM (doses to about 114 µM), for the others: at the top dose activity change, negative = inhibition, most hits filed as inhibitors; Bromodomain adjacent to zinc finger domain protein 2B (Homo sapiens), Q9UIF8; note: % is set by controls: 0 for no effect and ±100 for the full control effect; nearly all actives have a fitted effect of over 60% in size
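AlphaScreen displacement of biotin-H3(5-23)K14Ac peptide (50 nM final) from BAZ2B (50 nM final) in PBS pH 7.4, 0.01% Tween-20; complex preformed 30 min RT, then compounds (top 110 uM) 30 min RT, beads 20 min dark.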
L3MBTL1 block = qHTS Assay for the Inhibitors of L3MBTL1; 230,000 tested, 0.66% active; AID 485360, 2010; Potency, µM (highest dose often 57.1 µM), without a hit: at the top dose activity, negative = inhibition, actives largely listed as inhibitors; AlphaScreen L3MBTL1–H3K9me1 peptide binding; Lethal(3)malignant brain tumor-like protein 1 (Homo sapiens), Q9Y468; note: % is set by controls: 0 for no effect and ±100 for the full control effect; nearly all actives have a fitted effect of over 60% in size
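AlphaScreen proximity signal between nickel-chelate acceptor and streptavidin donor beads (final 10 ug/mL) reports binding of 50 nM L3MBTL1 to 75 nM biotin-H3 K9me1 peptide; complex incubated with compounds 30 min at room temperature; cefsulodin titration as control.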
VDR inh = Inhibitors of the vitamin D receptor (VDR): qHTS; Vitamin D3 receptor (Homo sapiens), P11473; VDR-SRC2-3 peptide fluorescence polarization, 2 h; Potency, µM, inactives show max response, negative = inhibition, most hits filed as inhibitors; 400,000 tested, 0.93% active; AID 504847, 2011; note: % is set by controls: 0 for no effect and ±100 for the full control effect
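Fluorescence polarization assay measuring small-molecule disruption of VDR binding to the coregulator peptide SRC2-3. Compounds were pin-transferred (23 nl) into the reagent mix and incubated 2 h at room temperature before reading.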
* = called active by the depositor; u = inconclusive; x = no result shown; [ ] = another dose, or the depositor's remark. Calls come from the whole dose curve; as a rule, active = well fitted curve in the direction sought with a large enough effect; inconclusive = small, poorly fitted or top-dose-only effect, or another doubt; inactive = no such curve, though single readings can be large; an effect the other way counts as inactive or inconclusive. Potency is the fitted concentration of half-maximal effect.

SMILES	HP1b binding inh	JMJD2A Tudor inh	PLK1 PBD inh	BAZ2B block	L3MBTL1 block	VDR inh
COc1ccc(-n2ccn(Cc3ccccc3C)c(=O)c2=O)cc1	47.0%	1.6%	x	-0.7%	x	-3.3%
N#CCCn1c(=O)c(-c2ccc(F)cc2)nc2cnc(N3CCOCC3)nc21	x	x	x	x	x	0.1%
O=C(Cn1cncn1)N/N=C/c1ccccc1Cl	26.7%	-11.3%	-9.2%	-3.9%	1.2%	-24.0%
COCCCNC(=S)N/N=C/c1ccccc1O	42.6%	56.2µM*	-13.2%	10µM*	u	-8.1%
CC(C)CCNC(=O)C(CC(C)C)N(Cc1ccc2c(c1)OCO2)C(=O)c1snc(C(N)=O)c1N (stereo not drawn)	32.5%	-9.3%	-1.4%	-22.9%	7.1%	-7.0%
Cc1ccc(C)c(N=Nc2nc3ccccc3n2C)c1	15.8µM*	25.1µM*	-8.6%	8.91µM*	u	-7.0%
CCOc1cc(CN2CCN(CCOCCO)CC2)ccc1OC	28.1%	-8.7%	-0.4%	-11.7%	x	-0.5%
O=C(CSc1nc(=O)[nH]c2c1CCCC2)Nc1cc(C(F)(F)F)cc(C(F)(F)F)c1	23.0%	-14.5%	-5.6%	11.3%	5.4%	-6.6%
Cc1nn(S(=O)(=O)c2ccc(F)cc2)c(C)c1S(=O)(=O)N1CCCCC1	51.3%	-27.5%	-7.9%	-2.2%	x	-5.0%
COc1ccc(N2CCN(S(=O)(=O)c3cc(C)ccc3OC)CC2)cc1	u	u	-3.8%	44.7µM*	-8.8%[11.4 µM]	4.4%
Cc1ccc(NC(=S)NNC(=O)c2cccc([N+](=O)[O-])c2)cc1Cl	-15.4%	u	-27.5%	u	u	-8.5%
Cc1ccccc1NC(=O)Cn1c(=O)n(CCc2ccccc2)c(=O)c2sc3ccccc3c21	22.9%	7.0%	x	-1.2%	x	13.3%
O=C(CS(=O)(=O)Cc1ccccc1)N1CCN(c2cccc(C(F)(F)F)c2)CC1	-19.7%	-30.5%[57.1 µM]	29.9µM*	-4.7%	x	-14.1%
NC(=O)CC(NSc1ccccc1[N+](=O)[O-])C(=O)O (stereo not drawn)	-8.3%	35.5µM*	3.77µM*	u	7.6%	u
COc1ccc(/C=C2/NC(=O)CNC2=O)cc1	26.7%	-10.4%	-8.9%	u	x	5.6%
CC(C)(C)c1ccccc1NC(=O)CN1C(=O)NC(Cc2ccccc2)C1=O (stereo not drawn)	19.6%	-9.6%	-1.7%	70.8µM*	35.0%	0.4%
COc1cccc([C@@H]2Oc3ccc(Br)cc3C(=O)[C@H]2OC(=O)Nc2ccc(C)c(Br)c2)c1	x	x	x	x	x	-12.2%
Cc1cccc(C(=O)Nc2nnc(-c3cccnc3)o2)c1	17.3%	u	-4.1%	50.1µM*	x	-16.7%
CCOC(=O)c1ccc(N2CCN(c3cc(Cl)ccc3C)CC2)c(NC(=O)Nc2cccc(OC)c2)c1	25.5%	-2.8%	x	4.1%	x	13.9%
COc1cccc(C(=O)N2CCN(C(=O)Cc3ccccc3)CC2)c1	32.2%	-14.6%	-5.7%	-2.0%	-21.8%	2.8%
CC(C)(C)c1nnc(N/N=C/c2ccccc2O)n(N)c1=O	20.1%	22.4µM*	0.0%	20µM*	15.8µM*	2.3%
Cc1cc(C(=O)CSc2nc(N)cc(N)n2)c(C)n1C1CC1	-21.0%	u	u	-24.6%	x	-12.5%
CCOc1cc(C(=O)Nc2c(NC)c3ccccc3oc2=O)cc(OCC)c1OCC	51.6%	-12.0%	x	17.5%	x	2.3%
Cc1ccc(S(=O)(=O)c2nc(-c3ccccc3)oc2NCCCN2CCOCC2)cc1	36.8%	u	-19.2%	-31.8%	-13.9%	-11.7%
COc1cccc(NC(=O)CSc2ncc(S(=O)(=O)c3ccccc3)c(=O)[nH]2)c1	-8.7%	-3.7%[11.4 µM]	26.7µM*	-1.7%	1.2%	-29.1%
SMILES	HP1b binding inh	JMJD2A Tudor inh	PLK1 PBD inh	BAZ2B block	L3MBTL1 block	VDR inh
Cc1csc(NC(=O)CSc2nc3[nH]ncc3c(=O)[nH]2)n1	25.7%	u	21.2µM*	-5.9%	x	u
CC1C(=O)N2CCCc3cc(NC(=O)C4CC4)cc1c32 (stereo not drawn)	-2.6%	-4.1%	-8.6%	13.3%	3.1%	-8.5%
COc1ccc(C(=O)N2C(=S)NC(=O)/C2=C\c2ccc(C)cc2)cc1	-22.9%	50.1µM*	-19.1%	50.1µM*	-21.5%	9.0%
CN(C(=O)CSc1nnc(COc2ccccc2)o1)c1ccccc1	30.9%	-25.2%	x	79.4µM*	x	2.3%
COc1ccc(-n2c(-c3ccc(C(C)(C)C)cc3)n[nH]c2=S)c(OC)c1	x	x	-7.4%	x	x	x
COc1ccccc1C1NC(=O)c2n[nH]c(-c3cccs3)c21 (stereo not drawn)	7.9%	-28.0%	x	x	x	-2.1%
CC1=CC(C2CC(=O)N(c3ccc(C)cc3)C2=O)CC2C(=O)N(c3ccc(C)cc3)C(=O)C12 (stereo not drawn)	4.9%	-17.0%	-4.7%	-20.0%	-3.6%	7.7%
O=C(O)C1CCCCC1C(=O)Nc1nc(-c2ccc(Cl)s2)cs1 (stereo not drawn)	23.0%	u	u	56.2µM*	-1.9%	-1.3%
Oc1ccc(C=Nc2ccc(N3CCOCC3)cc2)c(O)c1	u	22.4µM*	-18.8%	u	x	0.5%
O=C(O)c1ccc(CN2C(=O)c3ccc(C(=O)O)cc3C2=O)cc1	32.7%	-4.3%	7.1%	-19.8%	x	6.5%
O=P(c1ccccc1)(c1ccccc1)c1cc(S(=O)(=O)O)ccc1O	35.5µM*	39.8µM*	u	50.1µM*	x	6.1%
O=C1Cc2cc(S(=O)(=O)N3CCN(c4ccc(F)cc4)CC3)ccc2N1	x	-26.2%[229 µM]	x	x	x	x
CC(CN1C(C)CCCC1C)OC(=O)c1cccc(Br)c1 (stereo not drawn)	23.2%	-20.4%	-5.5%	-14.7%	x	-12.4%
CN(C)c1ccc(-c2nc3ccccc3n2C)cc1	0.9%	-35.1%	26.7µM*	u	-6.8%	0.1%
NC(=S)N=Nc1c(O)[nH]c2ccc(F)cc12	23.1%	u	0.1%	-29.5%	-6.3%	1.3%
COc1ccc(OC)c([N+](=O)[O-])c1C(N)=O	u	50.1µM*	u	50.1µM*	u	-21.3%
O=C(O)c1ccn(Cn2cnc3ccccc32)n1	3.6%	22.4µM*	1.3%	u	6.0%	9.3%
COC(=O)Oc1nsnc1N1CCOCC1	u	89.1µM*	2.67µM*	-4.9%	6.8%	-90.7%
COc1ccc(CN2CCN(CC(O)Cn3c4ccccc4c4ccccc43)CC2)cc1 (stereo not drawn)	-16.6%	u	-3.3%	u	1.8%	16.9%
